Experimental findings from PubChem BioAssay AID1851 (National Center for Advancing Translational Sciences (NCATS), 2009) are described below.

Several values for one entry are separate records, joined by “and”; a condition that tells them apart may be missing. Equal values may be shown once. Screen size: about 16,000 compounds; about 5,800 (36%) were called active. Inconclusive results (about 23%) are left out. Calls follow the shape of the dose curve; as a rule, active = well fitted curve in the direction sought with a large enough effect; inconclusive = small, poorly fitted or top-dose-only effect, or effect the other way; inactive = no such curve, though single readings can be large or run the other way. The list shows a part of the results. Some compounds were tested as several samples or in several runs, with calls that do not always agree.
% is scaled to controls: 0 for no effect and ±100 for the full control effect.

The target in this assay is Cytochrome P450 2C19 (Homo sapiens) (UniProt P33261). Description: Cytochrome panel assay with activity outcomes. As to conditions: recombinant CYP, pro-luciferin dealkylation, luminescence, p450-cyp2c19; series mostly up to 57.1 µM.
Chain of Cytochrome P450 2C19 (Homo sapiens) (P33261 whole entry, looked up): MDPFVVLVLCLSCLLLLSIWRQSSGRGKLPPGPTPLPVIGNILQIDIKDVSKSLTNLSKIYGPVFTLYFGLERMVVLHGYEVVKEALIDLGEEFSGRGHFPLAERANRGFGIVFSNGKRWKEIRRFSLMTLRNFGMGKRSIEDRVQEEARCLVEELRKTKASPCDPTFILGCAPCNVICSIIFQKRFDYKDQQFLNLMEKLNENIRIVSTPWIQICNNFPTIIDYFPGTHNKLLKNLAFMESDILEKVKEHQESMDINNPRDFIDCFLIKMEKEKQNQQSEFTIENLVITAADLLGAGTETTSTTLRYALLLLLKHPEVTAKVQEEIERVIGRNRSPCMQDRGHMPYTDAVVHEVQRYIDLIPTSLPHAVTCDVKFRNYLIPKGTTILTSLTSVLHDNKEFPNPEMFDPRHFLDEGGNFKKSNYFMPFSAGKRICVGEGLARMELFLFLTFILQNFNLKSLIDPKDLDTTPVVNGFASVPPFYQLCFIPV
Usually AC50 stands for the concentration giving half of the maximal activity seen. As for `COc1cc(C(=O)OC2C[C@H]3CC[C@@H](C2)N3C)ccc1O` (stereo partly specified), the AC50 result was “inactive”.

`O=C1OC(=O)[C@@H]2[C@@H]1[C@@H]1CC[C@H]2O1`: the AC50 result was “inactive”.

On to `O=C1C=CC(=O)c2c1ccc1c2ccc2ccccc21`, for which the AC50 was 1580 nM (active).

`CCNC(C)(C)[C@@H](SS)c1ccc(Br)cc1`: the activity, negative = inhibition was -70.9% [at 11.4 µM] (inactive).

With `N[C@H](CCC(=O)N[C@H](CSN=O)C(=O)NCC(=O)O)C(=O)O`, the AC50 was 1580 nM (active).

Turning to `C=CCN1CCC2(C)c3cc(O)ccc3C[C@H]1[C@H]2C`, the AC50 result is “inactive”.

Turning to `CN1C(=O)COc2c(C(=O)N[C@@H]3CN4CCC3CC4)cc(Cl)cc21`, the AC50 result was “inactive”.

With `COc1ccn(C)c(=O)c1C#N`, the AC50 entry is “inactive”.

On to `O=C(O)CCCc1ccc(N(CCCl)CCCl)cc1`, for which the AC50 entry was “inactive”.

On to `CCN1C[C@@]2(COC)[C@H]3[C@@H](OC)[C@H]4C1[C@@]3([C@H](OC)C[C@@H]2O)[C@H]1C[C@@]2(O)[C@@H](OC(=O)c3ccccc3)[C@@H]1[C@@]4(OC(C)=O)[C@H](O)[C@@H]2OC`, for which the AC50 entry is “inactive”.

With `CN1CCN(c2cc(N3CCCC3)c([N+](=O)[O-])cc2F)CC1`, the AC50 is 7940 nM (active).

As for `COc1cc2c(cc1OC)[C@@H]1C(=O)c3ccc4c(c3O[C@@H]1CO2)C=CC(C)(C)O4`, the AC50 was 5010 nM (active).

Take `CCCC(CCC)C(=O)O`: the AC50 entry is “inactive”.

Take `C[C@@]12CC[C@@H]3[C@@H](CC[C@H]4C[C@@H](O)CC[C@]43C)[C@H]1CC[C@@H]2c1cc(C(F)(F)F)n[nH]1`: the concentration at half-maximal activity (AC50) was 2510 nM (active).

`N[C@@]1(C(=O)O)CC[C@H](C(=O)O)C1`: the AC50 entry is “inactive”.

Take `C(=NC12CN3CN(CN(C3)C1)C2)c1cccs1`: the AC50 result is “inactive”.

In the case of `CCCN1CCC[C@@H]2Cc3[nH]ncc3C[C@H]21`, the AC50 result is “inactive”.

For `COc1ccc2c3c1O[C@@H]1C(=O)CC[C@@]4(O)[C@@H](C2)N(CC2CC2)CC[C@]314`, the AC50 result is “inactive”.

On to `CC(C)NC(=O)N1CCC2(CC1)CCN(C(=O)Oc1ccccc1)CC2`, for which the AC50 result is “inactive”.

On to `C[C@@]12C(=O)OC(=O)[C@@]1(C)[C@H]1CC[C@@H]2O1`, for which the AC50 entry was “inactive”.

In the case of `C=CCN1CC[C@@]23c4c5ccc(O)c4O[C@H]2/C(=N\N=C2/CC[C@@]4(O)[C@H]6Cc7ccc(O)c8c7[C@@]4(CCN6CC=C)[C@@H]2O8)CC[C@]3(O)[C@@H]1C5`, the AC50 result was “inactive”.

For the compound `NC[C@@H](O)CSP(=O)(O)O`, the activity, negative = inhibition is 8.63% [at 11.4 µM] (inactive).

With `NC[C@H](O)c1ccc(O)cc1`, the AC50 result was “inactive”.

For `O=C1C=C2C=C[C@H]3C[C@@]2(O1)[C@H]1CCCCN31`, the AC50 result was “inactive”.

On to `O=C(O)[C@H]1[C@H](C(=O)O)[C@H]2CC[C@@H]1O2`, for which the AC50 entry was “inactive”.

As to `COc1ccc2c(c1O)-c1c(OC)c(OC)cc3c1[C@H](C2)N(C)CC3`, the activity, negative = inhibition is -24.7% [at 25.6 µM] (inactive).

With `CN1CC[C@@]2(CCCN(C(=O)Oc3ccccc3)C2)C1`, the AC50 entry is “inactive”.

Consider `CN(C(=O)Cc1ccc(Cl)c(Cl)c1)[C@@H](CN1CCCC1)c1cccc(OCC(=O)O)c1`, for which the AC50 entry is “inactive”.

Turning to `CN(C)C(=O)Oc1ccc[n+](C)c1`, the AC50 result was “inactive”.

With `CCCN(CCC)[C@@H]1CCc2ccc(O)cc2C1`, the AC50 entry was “inactive”.

In the case of `CN(C)CCCNc1c2c(nc3ccc(Cl)cc13)CCCC2`, the activity, negative = inhibition was 23.5% [at 11.4 µM] (inactive).

Consider `CNCCc1c[nH]c2ccc(O)cc12`, for which the AC50 result is “inactive”.

In the case of `C[C@H]1CC[C@@]2(NC1)O[C@@H]1C[C@H]3[C@@H]4CC=C5C[C@@H](O)CC[C@]5(C)[C@@H]4CC[C@]3(C)[C@@H]1[C@@H]2C`, the AC50 result is “inactive”.

Regarding `O=C(Oc1ccccc1)N1CCC2(CCN(Cc3ccncc3)CC2)CC1`, the AC50 entry is “inactive”.

Regarding `CC(O)(CS(=O)(=O)c1cccc(C(F)(F)F)c1)C(=O)Nc1cccc(C(F)(F)F)c1` (stereo unspecified), the AC50 is 2510 nM (active).

`C[C@@]12CC[C@H]3[C@@H](CC[C@@H]4C[C@H]5S[C@H]5C[C@]43C)[C@H]1CC[C@H]2O`: the AC50 was 63.1 nM (active).

Take `CNC(=O)Oc1ccc2c(c1)[C@@]1(C)CCN(C)[C@@H]1N2C`: the activity, negative = inhibition is 33.5% [at 25.6 µM] (inactive).

As for `C=C(C)[C@H]1Cc2c(ccc3c2O[C@H]2COc4cc(OC)c(OC)cc4[C@@H]2C3=O)O1`, the AC50 is 2510 nM (active).

In the case of `C[C@H](Br)C(=O)c1ccc2cc(Br)c3ccccc3c2c1`, the activity, negative = inhibition is -42.1% [at 11.4 µM] (inactive).

Regarding `O=C1NCN(c2ccccc2)C12CCN(C[C@H]1COc3ccccc3O1)CC2`, the AC50 is 7940 nM (active).

As to `C[C@H]1CC[C@]2(OC1)O[C@@H]1C[C@@H]3[C@@H]4CC[C@H]5C[C@@H](O)CC[C@]5(C)[C@@H]4CC(=O)[C@@]3(C)[C@H]1[C@@H]2C`, the AC50 result is “inactive”.

On to `CN(C)C(=O)Oc1cccc([N+](C)(C)C)c1`, for which the AC50 result was “inactive”.

Take `CC1=NN=C(c2ccc(N)cc2)c2cc3c(cc2C1)OCO3`: the AC50 entry is “inactive and 7.94 µM (active)”.

With `CN1C(=O)CCS(=O)(=O)[C@@H]1c1ccc(Cl)cc1`, the activity, negative = inhibition was 12.3% [at 25.6 µM] (inactive).

On to `CCN(CC)c1ccc(/C=C2/C(=O)NC(=O)N(CC3CCCO3)C2=O)cc1` (stereo unspecified), for which the AC50 was 7080 nM (active).

Regarding `O=C1NCN(c2ccccc2)C12CCN(CCCOc1ccc(F)cc1)CC2`, the AC50 result is “inactive”.

In the case of `CCCn1c(C)c(C(=O)c2cccc3ccccc23)c2ccccc21`, the AC50 is 10000 nM (active).

`O=C1c2cc([N+](=O)[O-])ccc2-c2ccc3c4ccc5c6c(ccc(c7ccc1c2c73)c64)C(=O)c1cc([N+](=O)[O-])ccc1-5`: the activity, negative = inhibition is -4.82% [at 11.4 µM] (inactive).

Regarding `CCN1C[C@]2(COC)CC[C@H](O)[C@@]34[C@@H]5C[C@H]6[C@@H](OC)[C@H]5[C@](O)(C[C@@H]6OC)[C@@](O)([C@@H](OC)[C@H]23)[C@@H]14`, the AC50 entry was “inactive”.

As to `O=C(O)C(C(=O)O)P(=S)(S)c1ccccc1` (stereo unspecified), the activity, negative = inhibition was 23.5% [at 11.4 µM] (inactive).

For `CCOC(=O)C1=C(C)OC(N)=C(C#N)C12C(=O)N(C)c1ccccc12` (stereo unspecified), the half-maximal activity concentration (AC50) was 28200 nM (active).

On to `CCN1C[C@]2(C)CC[C@H](O)[C@@]34[C@@H]5CC6[C@@H](OC)C[C@@](O)([C@@H]5[C@@H]6O)[C@H](C[C@@H]23)[C@H]14`, for which the AC50 result is “inactive”.

For the compound `CNC[C@H](O)c1ccc(O)c(OC)c1`, the AC50 entry was “inactive”.

Take `CC(C)CN1CC2(CCN(C(=O)c3ccncc3)CC2)C1`: the AC50 entry is “inactive”.

In the case of `CN[C@H](Cc1ccccc1)c1cccc(OC)c1O`, the half-maximal activity concentration (AC50) was 2000 nM (active).

With `COCCCn1c(N)c(C(=O)Nc2sc3c(c2C(=O)OC)CCCC3)c2nc3ccccc3nc21`, the concentration at half-maximal activity (AC50) was 3550 nM (active).

With `O=c1cc(-c2ccc(O)cc2)oc2cc(O)cc(O)c12`, the AC50 entry was “inactive”.

`CC[C@]1(OC(=O)CN)C(=O)OCc2c1cc1n(c2=O)Cc2cc3ccccc3nc2-1`: the activity, negative = inhibition was 17% [at 11.4 µM] (inactive).

In the case of `C[C@]12N[C@@H](Cc3ccccc31)c1ccccc12`, the AC50 entry was “inactive”.

As to `O=C(CNS(=O)(=O)c1cccs1)N1CCC2(CC1)OCCO2`, the half-maximal activity concentration (AC50) is 7080 nM (active).

Consider `CSC([N-]/N=C/c1cccc(C)n1)=[S]=[Cu].CS[C@H]([S-])[N-]/N=C/c1cccc(C)n1`, for which the AC50 is 200 nM (active).
